Reference: the supplement of paper PMC10037445
Whole data set: some 2,900 compounds, median “NF-kB SEAP reporter activity, fold change vs agonist alone” near 0.99, cut for the highest 2% near 2.6. The entries come from a sample that favours the highest values as a whole.

How the values were obtained:
RAW-Dual [1] = assay: NF-kB SEAP reporter activity, fold change vs agonist alone; higher = enhanced NF-kB activity
How it was run: (§1)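 After 50 nL of library stock was delivered by pin tool to RAW-Dual macrophages (50,000 cells/well, DMEM, 384-well plates), a PRR agonist was added 1 h later and the plates were kept at 37 °C, 5% CO2. Twenty hours later, IRF was read from supernatant by QuantiLuc luminescence and NF-κB by QuantiBlue absorbance at 620 nm. Reporter activity is stated as fold change over agonist-alone wells. Wells with IncuCyte confluency under 70% of agonist controls in both mask sets were counted as cytotoxic.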

RAW-Dual [2] = assay: NF-kB SEAP reporter activity, fold change vs agonist alone; cytotoxicity flag (confluency mask): not cytotoxic; library stock concentration (final ~1000-fold dilution): 10 mM; higher = enhanced NF-kB activity
How it was run: as §1

RAW-Dual [3] = assay: NF-kB SEAP reporter activity, fold change vs agonist alone; cytotoxicity flag (confluency mask): cytotoxic (confluency <70% of control); library stock concentration (final ~1000-fold dilution): 10 mM; higher = enhanced NF-kB activity
How it was run: as §1

RAW-Dual [4] = assay: NF-kB SEAP reporter activity, fold change vs agonist alone; cytotoxicity flag (confluency mask): not cytotoxic; library stock concentration (final ~1000-fold dilution): 10 mM water; higher = enhanced NF-kB activity
How it was run: as §1

[5] = library stock concentration (final ~1000-fold dilution): 10 mM, cytotoxicity flag (confluency mask): not cytotoxic, agonist: Imiquimod (TLR7) […]
[6] = library stock concentration (final ~1000-fold dilution): 10 mM, cytotoxicity flag (confluency mask): not cytotoxic, agonist: MPLA (TLR4) […]
[7] = agonist: ODN 1826 (TLR9) 0.5 ug/mL
[8] = agonist: Pam2CSK4 (TLR2/6) 0.1 ug/mL
[9] = agonist: Pam3CSK4 (TLR2/1) 0.1 ug/mL
[10] = library stock concentration (final ~1000-fold dilution): 10 mM, cytotoxicity flag (confluency mask): cytotoxic (confluency <70% of control), agonist: Imiquimod (TLR7) […]
[11] = library stock concentration (final ~1000-fold dilution): 10 mM, cytotoxicity flag (confluency mask): cytotoxic (confluency <70% of control), agonist: MPLA (TLR4) […]
[12] = library stock concentration (final ~1000-fold dilution): 10 mM water, cytotoxicity flag (confluency mask): not cytotoxic, agonist: Imiquimod (TLR7) […]
[13] = library stock concentration (final ~1000-fold dilution): 10 mM water, cytotoxicity flag (confluency mask): not cytotoxic, agonist: MPLA (TLR4) […]

Q: Which “NF-kB SEAP reporter activity” value (RAW-Dual [1]; [5]) does the source give for `CC1CCC/C=C/C2CC(O)CC2C(O)/C=C/C(=O)O1` (stereo not drawn) here?
A: 1.48

Q: And the “NF-kB SEAP reporter activity” value (RAW-Dual [1]; [6])?
A: 0.636

Q: And the “NF-kB SEAP reporter activity” value (RAW-Dual [2]; agonist: LPS (TLR4) 0.1 ug/mL)?
A: 0.305

Q: What about the “NF-kB SEAP reporter activity” value (RAW-Dual [2]; [7]) of the same compound?
A: 0.297

Q: What about the “NF-kB SEAP reporter activity” value (RAW-Dual [2]; [8]) of the same compound?
A: 0.209

Q: What about the “NF-kB SEAP reporter activity” value (RAW-Dual [2]; [9]) of the same compound?
A: 0.469

Q: Which “NF-kB SEAP reporter activity” value (RAW-Dual [1]; [5]) does the source give for `O=C(O)CCCc1ccc(N(CCCl)CCCl)cc1` here?
A: 0.998

Q: What about the “NF-kB SEAP reporter activity” value (RAW-Dual [1]; [6]) of the same compound?
A: 1

Q: What about the “NF-kB SEAP reporter activity” value (RAW-Dual [2]; agonist: LPS (TLR4) 0.1 ug/mL) of the same compound?
A: 0.89

Q: What about the “NF-kB SEAP reporter activity” value (RAW-Dual [2]; [7]) of the same compound?
A: 1.04

Q: What about the “NF-kB SEAP reporter activity” value (RAW-Dual [2]; [8]) of the same compound?
A: 1.21

Q: What about the “NF-kB SEAP reporter activity” value (RAW-Dual [2]; [9]) of the same compound?
A: 1.24

Q: `Cn1c(CCCCCCC(=O)NO)nc2cc(N(CCCl)CCCl)ccc21` was tested. Which “NF-kB SEAP reporter activity” value (RAW-Dual [1]; [10]) did it give?
A: 1.62

Q: And the “NF-kB SEAP reporter activity” value (RAW-Dual [1]; [11])?
A: 2.33

Q: And the “NF-kB SEAP reporter activity” value (RAW-Dual [3]; agonist: LPS (TLR4) 0.1 ug/mL)?
A: 3.35

Q: What about the “NF-kB SEAP reporter activity” value (RAW-Dual [3]; [7]) of the same compound?
A: 1.5

Q: And the “NF-kB SEAP reporter activity” value (RAW-Dual [3]; [8])?
A: 1.55

Q: What about the “NF-kB SEAP reporter activity” value (RAW-Dual [3]; [9]) of the same compound?
A: 1.91

Q: With `Cl.O=C(O)Cc1c[nH]cn1` as the compound, how does the “NF-kB SEAP reporter activity” value (RAW-Dual [1]; [5]) read?
A: 0.935

Q: And the “NF-kB SEAP reporter activity” value (RAW-Dual [1]; [6])?
A: 1.05

Q: What about the “NF-kB SEAP reporter activity” value (RAW-Dual [2]; agonist: LPS (TLR4) 0.1 ug/mL) of the same compound?
A: 1.34

Q: What about the “NF-kB SEAP reporter activity” value (RAW-Dual [2]; [7]) of the same compound?
A: 0.991

Q: What about the “NF-kB SEAP reporter activity” value (RAW-Dual [2]; [8]) of the same compound?
A: 0.973

Q: What about the “NF-kB SEAP reporter activity” value (RAW-Dual [2]; [9]) of the same compound?
A: 0.728

Q: Which “NF-kB SEAP reporter activity” value (RAW-Dual [1]; [12]) does the source give for `CNC1C(O)C(OC2C(N)CC(N)C(OC3OC(C(C)O)C(O)C(O)C3N)C2O)OCC1(C)O.O=S(=O)(O)O.O=S(=O)(O)O` (stereo not drawn) here?
A: 0.947

Q: What about the “NF-kB SEAP reporter activity” value (RAW-Dual [1]; [13]) of the same compound?
A: 1.07

Q: What about the “NF-kB SEAP reporter activity” value (RAW-Dual [4]; agonist: LPS (TLR4) 0.1 ug/mL) of the same compound?
A: 1.15

Q: What about the “NF-kB SEAP reporter activity” value (RAW-Dual [4]; [7]) of the same compound?
A: 1.26

Q: And the “NF-kB SEAP reporter activity” value (RAW-Dual [4]; [8])?
A: 1.15

Q: What about the “NF-kB SEAP reporter activity” value (RAW-Dual [4]; [9]) of the same compound?
A: 1.12

Q: With `CC12NC(Cc3ccccc31)c1ccccc12.O=C(O)/C=C\C(=O)O` (stereo not drawn) as the compound, how does the “NF-kB SEAP reporter activity” value (RAW-Dual [1]; [5]) read?
A: 1.16

Q: And the “NF-kB SEAP reporter activity” value (RAW-Dual [1]; [6])?
A: 1.1

Q: And the “NF-kB SEAP reporter activity” value (RAW-Dual [2]; agonist: LPS (TLR4) 0.1 ug/mL)?
A: 1.25

Q: What about the “NF-kB SEAP reporter activity” value (RAW-Dual [2]; [7]) of the same compound?
A: 0.851

Q: What about the “NF-kB SEAP reporter activity” value (RAW-Dual [2]; [8]) of the same compound?
A: 1.13

Q: And the “NF-kB SEAP reporter activity” value (RAW-Dual [2]; [9])?
A: 1.15

Q: With `COc1cc(C)[nH]c(=O)c1CNC(=O)c1c(C)n(C(C)C2CCN(CC(F)(F)F)CC2)c2ccccc12` (stereo not drawn) as the compound, how does the “NF-kB SEAP reporter activity” value (RAW-Dual [1]; [5]) read?
A: 0.35

Q: What about the “NF-kB SEAP reporter activity” value (RAW-Dual [1]; [6]) of the same compound?
A: 0.914

Q: What about the “NF-kB SEAP reporter activity” value (RAW-Dual [2]; agonist: LPS (TLR4) 0.1 ug/mL) of the same compound?
A: 0.78

Q: And the “NF-kB SEAP reporter activity” value (RAW-Dual [2]; [7])?
A: 0.953

Q: What about the “NF-kB SEAP reporter activity” value (RAW-Dual [2]; [8]) of the same compound?
A: 0.647

Q: And the “NF-kB SEAP reporter activity” value (RAW-Dual [2]; [9])?
A: 0.74

Q: `CC(N)C(=O)NC(CO)C(=O)NC(C(=O)NC(C(=O)NC(C(=O)NC(CC(N)=O)C(=O)NC(Cc1ccc(O)cc1)C(=O)NC(C(N)=O)C(C)O)C(C)O)C(C)O)C(C)O` (stereo not drawn) was tested. Which “NF-kB SEAP reporter activity” value (RAW-Dual [1]; [12]) did it give?
A: 0.968

Q: And the “NF-kB SEAP reporter activity” value (RAW-Dual [1]; [13])?
A: 1.05

Q: And the “NF-kB SEAP reporter activity” value (RAW-Dual [4]; agonist: LPS (TLR4) 0.1 ug/mL)?
A: 1.17

Q: What about the “NF-kB SEAP reporter activity” value (RAW-Dual [4]; [7]) of the same compound?
A: 1.25

Q: And the “NF-kB SEAP reporter activity” value (RAW-Dual [4]; [8])?
A: 1.16

Q: What about the “NF-kB SEAP reporter activity” value (RAW-Dual [4]; [9]) of the same compound?
A: 1.06

Q: Which results are given for `C=C(C)C1Cc2c(ccc3c2OC2COc4cc(OC)c(OC)cc4C2C3=O)O1` (stereo not drawn)?
A: NF-kB SEAP reporter activity (RAW-Dual [1]; [5]): 1.87; NF-kB SEAP reporter activity (RAW-Dual [1]; [6]): 1.85; NF-kB SEAP reporter activity (RAW-Dual [2]; agonist: LPS (TLR4) 0.1 ug/mL): 3.13; NF-kB SEAP reporter activity (RAW-Dual [2]; [7]): 2.36; NF-kB SEAP reporter activity (RAW-Dual [2]; [8]): 1.27; NF-kB SEAP reporter activity (RAW-Dual [2]; [9]): 1.45

Q: For `CCC1=CC2CN3CCc4c([nH]c5ccccc45)C(C(=O)OC)(C2)C13` (stereo not drawn), which “NF-kB SEAP reporter activity” value (RAW-Dual [1]; [5]) is on record?
A: 1.03

Q: And the “NF-kB SEAP reporter activity” value (RAW-Dual [1]; [6])?
A: 1.11

Q: What about the “NF-kB SEAP reporter activity” value (RAW-Dual [2]; agonist: LPS (TLR4) 0.1 ug/mL) of the same compound?
A: 1.04

Q: And the “NF-kB SEAP reporter activity” value (RAW-Dual [2]; [7])?
A: 1.06

Q: What about the “NF-kB SEAP reporter activity” value (RAW-Dual [2]; [8]) of the same compound?
A: 0.935

Q: And the “NF-kB SEAP reporter activity” value (RAW-Dual [2]; [9])?
A: 1.03

Q: Which results are given for `COC1=CC2C3Cc4ccc(OC)c(O)c4C2(CCN3C)CC1=O.Cl` (stereo not drawn)?
A: NF-kB SEAP reporter activity (RAW-Dual [1]; [5]): 0.858; NF-kB SEAP reporter activity (RAW-Dual [1]; [6]): 0.999; NF-kB SEAP reporter activity (RAW-Dual [2]; agonist: LPS (TLR4) 0.1 ug/mL): 0.877; NF-kB SEAP reporter activity (RAW-Dual [2]; [7]): 0.884; NF-kB SEAP reporter activity (RAW-Dual [2]; [8]): 1.16; NF-kB SEAP reporter activity (RAW-Dual [2]; [9]): 1.09

Q: For `CN1C2CC(OC(=O)C(CO)c3ccccc3)CC1C1OC12` (stereo not drawn), which “NF-kB SEAP reporter activity” value (RAW-Dual [1]; [5]) is on record?
A: 0.917

Q: What about the “NF-kB SEAP reporter activity” value (RAW-Dual [1]; [6]) of the same compound?
A: 1.04

Q: And the “NF-kB SEAP reporter activity” value (RAW-Dual [2]; agonist: LPS (TLR4) 0.1 ug/mL)?
A: 1.23

Q: And the “NF-kB SEAP reporter activity” value (RAW-Dual [2]; [7])?
A: 1.02

Q: And the “NF-kB SEAP reporter activity” value (RAW-Dual [2]; [8])?
A: 1.11

Q: And the “NF-kB SEAP reporter activity” value (RAW-Dual [2]; [9])?
A: 1.58

Q: For `CN1Cc2c(ccc3c2OCO3)C2C(O)Cc3cc4c(cc3C21)OCO4` (stereo not drawn), which “NF-kB SEAP reporter activity” value (RAW-Dual [1]; [10]) is on record?
A: 1.6

Q: What about the “NF-kB SEAP reporter activity” value (RAW-Dual [1]; [11]) of the same compound?
A: 1.66

Q: And the “NF-kB SEAP reporter activity” value (RAW-Dual [3]; agonist: LPS (TLR4) 0.1 ug/mL)?
A: 2.16

Q: What about the “NF-kB SEAP reporter activity” value (RAW-Dual [3]; [7]) of the same compound?
A: 1.75

Q: And the “NF-kB SEAP reporter activity” value (RAW-Dual [3]; [8])?
A: 1.42

Q: What about the “NF-kB SEAP reporter activity” value (RAW-Dual [3]; [9]) of the same compound?
A: 2.18
